The test system of assay [1] is Vero E6 infected with SARS-CoV-2. Nature of the assay: morphology score (similarity to uninfected cells); higher = more like uninfected cells. The conditions noted are these: 24 h.
Assay [2] shares this test system. Nature of the assay: SARS-CoV-2 infection rate relative to infected DMSO; higher = more infection, active = 60 or less. The conditions noted are these: 24 h.

Take `N#Cc1ccccc1OCC(O)CNCCNC(=O)Nc1ccccc1` (stereo unspecified) (10 µM): the morphology score in assay [1] is -0.0291. Moreover, in assay [2], the SARS-CoV-2 infection rate is 109% (inactive).
Taken in the same sequence, the figures for `Oc1ccc(Cl)cc1` [parachlorophenol] (10 µM) were 0.063 and 98% (inactive).
Take `CC(=O)c1cc([N+](=O)[O-])c(Sc2ccc(F)cc2F)s1` (10 µM): the morphology score in assay [1] stood at 0.534. Moreover, the SARS-CoV-2 infection rate in assay [2] was 38.5% (active).
As for `Oc1cccc(-c2nc(N3CCOCC3)c3oc4ncccc4c3n2)c1` (10 µM), the morphology score in assay [1] is -0.0667. The SARS-CoV-2 infection rate in assay [2] is 118% (inactive).
Taken in the same sequence, the figures for `N[C@@H](CCNCc1ccc(Cl)cc1)C(=O)N1CCCCC1` (10 µM) were -0.159 and 107% (inactive).
`CN[C@@H](C)C(=O)N[C@H]1CCCC[C@H]2CC[C@@H](C(=O)N[C@@H](c3ccccc3)c3cn(CCCCc4ccc(CCCCn5cc([C@@H](NC(=O)[C@@H]6CC[C@@H]7CCCC[C@H](NC(=O)[C@H](C)NC)C(=O)N76)c6ccccc6)nn5)cc4)nn3)N2C1=O` (10 µM) returned a morphology score in assay [1] of 0.155. Further, the SARS-CoV-2 infection rate in assay [2] was 98% (inactive).
In the same order, the values of `C=C1/C(=C\C=C2/CCC[C@]3(C)[C@@H]([C@H](C)/C=C/[C@@H](O)C4CC4)CC[C@@H]23)C[C@@H](O)C[C@@H]1O` [calcipotriol] (10 µM) are -0.273 and 103% (inactive).
`O=C(O)/C=C/CO` [trans-4-hydroxycrotonic-acid] (10 µM) showed a morphology score in assay [1] of 0.0958. The SARS-CoV-2 infection rate in assay [2] was 90.5% (inactive).
Take `C#C[C@]1(OC(C)=O)CC[C@H]2[C@@H]3CCC4=C[C@@H](OC(C)=O)CC[C@@H]4[C@H]3CC[C@@]21C` [ethynodiol-diacetate] (10 µM): in assay [1], the morphology score was -0.0396. Moreover, in assay [2], the SARS-CoV-2 infection rate was 113% (inactive).
In the same order, the values of `CC(C)(C)S(=O)(=O)N[C@H]1CC[C@H](C(=O)Nc2ccc(C(F)(F)F)cn2)CC1` [velneperit] (10 µM) are -0.0103 and 115% (inactive).
Taken in the same sequence, the figures for `CC[C@H](Nc1ncnc2[nH]cnc12)c1nc2cccc(F)c2c(=O)n1-c1ccccc1` [idelalisib] (10 µM) were -0.015 and 116% (inactive).
Taken in the same sequence, the figures for `O=C(COc1ccc(Cl)cc1)N1CCN(Cc2ccc3c(c2)OCO3)CC1` [fipexide] (10 µM) were -0.165 and 112% (inactive).
Molecule `N[C@@H]1CCCN(c2c(/C=C3\SC(=O)NC3=O)cccc2-c2ccccc2)C1` (10 µM) returned a morphology score in assay [1] of -0.0825. The SARS-CoV-2 infection rate in assay [2] is 110% (inactive).
In the same order, the values of `Nc1nnc(-c2cccc(Cl)c2Cl)c(N)n1` [lamotrigine] (10 µM) are 0.0194 and 110% (inactive).
In assay [1], `CCC/N=C1\S/C(=C\c2ccc(OC[C@H](O)CO)c(Cl)c2)C(=O)N1c1ccccc1C` [ponesimod] (10 µM) registered a morphology score of -0.2. The SARS-CoV-2 infection rate in assay [2] was 108% (inactive).
Consider `O=C(O)[C@H](Cc1ccccc1)NCc1ccc(Cl)cc1` (10 µM), for which the morphology score in assay [1] stood at 0.0118. Besides, the SARS-CoV-2 infection rate in assay [2] was 102% (inactive).
The molecule `O=C1NCN(c2ccccc2)C12CCN(CCCC(c1ccc(F)cc1)c1ccc(F)cc1)CC2` [fluspirilene] (10 µM) had a morphology score in assay [1] of 0.056. The SARS-CoV-2 infection rate in assay [2] is 113% (inactive).
Taken in the same sequence, the figures for `CCCCCCCCCCCCC[N+](C)(C)Cc1ccccc1` [benzalkonium] (10 µM) were 0.0369 and 105% (inactive).
Taken in the same sequence, the figures for `COc1ccc(-c2c(C)c(C(=O)NN3CCCCC3)nn2-c2ccc(Cl)cc2Cl)cc1` (10 µM) were 0.154 and 86% (inactive).
In assay [1], `O=c1sn(-c2cccc3ccccc23)c(=O)n1Cc1ccccc1` [tideglusib] (10 µM) came in with a morphology score of 0.109. The SARS-CoV-2 infection rate in assay [2] was 108% (inactive).
Regarding `N[C@@H](Cn1oc(=O)[nH]c1=O)C(=O)O` [L-quisqualic-acid] (10 µM), in assay [1], the morphology score amounted to 0.0395. The SARS-CoV-2 infection rate in assay [2] was 106% (inactive).
`N[C@@H](CS(=O)O)C(=O)O` [L-cysteinesulfinic-acid] (10 µM) came in with a morphology score in assay [1] of -0.0506. Also, in assay [2], the SARS-CoV-2 infection rate was 108% (inactive).
In the same order, the values of `CN(C)CCCN1c2ccccc2Sc2ccc(C(F)(F)F)cc21` [triflupromazine] (10 µM) are 0.465 and 56% (active).
Taken in the same sequence, the figures for `C=C[C@H]1CN2CC[C@H]1C[C@@H]2[C@@H](O)c1ccnc2ccc(OC)cc12` [quinidine] (10 µM) were 0.155 and 108% (inactive).
Taken in the same sequence, the figures for `COc1cccc(OC)c1C(=O)N[C@@H]1C(=O)N2[C@@H]1SC(C)(C)[C@@H]2C(=O)O` [methicillin] (10 µM) were -0.0574 and 112% (inactive).
Molecule `O=C(O)c1ccc(-c2ccc3cc(O)c(C45CC6CC(CC(C6)C4)C5)cc3c2)cc1` (10 µM) showed a morphology score in assay [1] of -0.0522. Moreover, in assay [2], the SARS-CoV-2 infection rate is 106% (inactive).
Taken in the same sequence, the figures for `CN1CCN(C(c2ccccc2)c2ccccc2)CC1` [cyclizine] (10 µM) were -0.126 and 108% (inactive).
In the same order, the values of `C[C@H]1C[C@H]2[C@@H]3CCC4=CC(=O)C=C[C@]4(C)[C@H]3C(=O)C[C@]2(C)[C@@]1(O)C(=O)CO` [Betapar (Meprednisone)] (10 µM) are 0.0238 and 108% (inactive).
